The whole screen tested about 340,000 compounds, of which about 3,300 (0.97%) were called active. Another 9% or so got no clear call; they are omitted. Calls come from the whole dose curve; as a rule, active = well fitted inhibition curve with a large enough effect; inconclusive = small, poorly fitted or top-dose-only effect, or effect the other way; inactive = flat fitted curve, though single readings scatter. This is one part of the list.
Assay: qHTS Assay for Modulators of miRNAs and/or Inhibitors of miR-21; note: nearly all actives have a fitted effect of over 55% in size
Settings: HeLa miR-21-FLuc reporter, luciferase luminescence, 48 h; actives lower the signal
Text: MLSCN Grant: 1 R21 NS059478-01 Assay Provider: Qihong Huang, The Wistar Institute NCGC Assay Overview: MicroRNAs (miRNAs) are endogenously encoded small (~20-25 nucleotides), nonprotein-coding RNAs that are involved in post-transcriptional repression of target messenger RNAs (mRNAs) (Le and Hannon, 2004). Estimated to be involved in the regulation of 30% of all protein-coding mRNAs (Filipowicz et al., 2008), miRNAs play a significant role in many biological processes including cellular differentiation and tissue development (Ghildiyal and Zamore, 2009).
NCGC Assay Protocol Summary: Reagents: HeLa cells stably expressing firefly luciferase (FLuc) under the control of a CMV promoter (upstream) and a miR-21 binding sequence directly downstream of the gene. These cells endogenously express miR-21. Control compounds used were compound C3 (provided by collaborator), N6-phenyladenosine (MP Biomedicals, 0215379625), and DMSO. Assay Summary: 6uL of HeLa miR-21-FLuc cells in assay buffer (DMEM, Invitrogen #21063-029; 10% FBS, HyClone #SH30071.03) were dispensed at 2000cells/well (3.3 x 10^5 cells/mL) into Greiner solid-white TC-treated 1536-well plates using a Multidrop Combi (Thermo Fisher Scientific). Plates were incubated for one hour at 37 degree Celsius, 95% humidity, 5% CO2. These assay plates were then treated with 23nL of compound or DMSO using a Kalypsys pin tool, which allows for delivery of a 24-point titration of each compound to the assay plate, with a final compound concentration ranging from approximately 40uM to 5pM. Assay plates were then incubated for 48 hours. After incubation, plates were allowed to come to RT for one hour prior to delivery of 3uL of 3X luciferase detection reagent. After a 15 minute incubation to allow for cell lysis, luciferase activity was measured using a ViewLux CCD imager (PerkinElmer), with an average exposure time of 2-12 seconds. Keywords: NIH Roadmap, MLPCN, MLSMR, qHTS, miR-21, microRNA, firefly luciferase, FLuc.
Potency is the fitted concentration of half-maximal effect.

Potency, active:
O=C(Cc1cccs1)N/N=C/C=C/c1ccccc1[N+](=O)[O-] 6.56 µM
Fc1ccccc1-n1ncc2c1ncn1nc(-c3ccccc3Cl)nc21 0.736 µM
Cc1ccc(Nc2c(-c3ccc(N4CCOCC4)cc3)nc3cnccn23)cc1 7.36 µM
O=C(Nc1ncccc1Cl)C1COc2ccccc2O1 (stereo not drawn) 4.65 µM
Cc1nn2c(N)c(C#N)cnc2c1-c1ccccc1 16.5 µM
O=C(NC1CCCC1)c1cc(-c2cccc(Cl)c2)on1 4.65 µM
CCn1c(-c2ccc(F)cc2)cnc1SCC(=O)N1CCc2ccccc21 11.7 µM
COc1cc2ccccc2cc1C(=O)Nc1ccc(C)cn1 0.656 µM
CC(CNC(=O)c1ccc2c(c1)nc1n2CCOC1)c1ccccc1 (stereo not drawn) 13.1 µM
COc1ccc(NC(=O)C2CCCN(c3ncccn3)C2)cc1 (stereo not drawn) 8.26 µM
CC(=O)Nc1ccccc1C(=O)C(=O)Nc1ccc(C)c(F)c1 2.33 µM
CN(C(=O)c1cccc(COc2ccc(Cl)cc2Cl)c1)c1ccccc1 2.61 µM
COc1ccccc1/C=C/C1=NC(=C\N(C)C)/C(=O)O1 14.7 µM
CN1CCc2c(sc3c2C(=O)NC(c2ccc(OC(=O)c4ccccc4)cc2)N3)C1 (stereo not drawn) 9.27 µM
CCCOc1ccc(/C=N/Nc2ccc(C(=O)O)cc2)c(OCCC)c1 16.5 µM
CC(=O)c1c(C)[nH]c(C(=O)Nc2ccc(Cl)cc2F)c1C 2.07 µM
COc1ccc(C(=O)N[C@H](C(=O)Nc2nc3c(s2)CCCC3)C(C)C)cc1 2.93 µM
O=C(CSc1nccn1-c1ccccc1)Nc1nc2ccccc2s1 6.56 µM
Cc1nc2ccc(NC(=O)COc3ccccc3F)cc2s1 7.36 µM
CCN1CCN(c2ccc(NC(=O)c3ccccc3F)cc2Cl)CC1 2.93 µM
C/C(=N/NC(=O)c1ccoc1C)C12CC3CC(CC(C3)C1)C2 8.26 µM
COC(=O)c1sccc1N/N=C/c1cccc(Oc2ccccc2)c1 1.85 µM
CC(=O)c1cccc(OCc2cc(C(=O)N(C)CCC3CCOCC3)no2)c1 16.5 µM
CNC(=O)c1sc2nc(-c3ccc(OC)cc3)cn2c1C 0.736 µM
CC1SCC(NC(=O)c2ccc(Cl)cc2)CS1 (stereo not drawn) 16.5 µM
COc1ccc(CNc2nc3nc(C)c(Cl)c(C)n3n2)cc1 16.5 µM
Fc1ccc(-n2c(-c3ccc4c(c3)OCO4)n[nH]c2=S)cc1Cl 16.5 µM
Cc1cccc(OCC(=O)O/N=C(\N)c2ccccn2)c1C 6.56 µM
CC(=O)/C=C(\C)N=Nc1c(O)[nH]c2ccccc12 18.5 µM
Fc1ccccc1Nc1nc2ccccc2o1 0.521 µM
O=[N+]([O-])c1ccc(/C=N/N2CCCCC2)cc1 5.21 µM
COc1cc(/C=N/O)ccc1OCc1ccc(Cl)cc1 0.369 µM
C/C(=N\NC(=O)c1csc(C)c1C)c1ccc(C)s1 13.1 µM
Cc1ccc2nc(/C(C#N)=C/c3ccc(-c4ccc(C(=O)OC(C)C)cc4)o3)[nH]c2c1 4.14 µM
C=CCn1c(=O)c(C(=O)Nc2ccccc2S(N)(=O)=O)c(O)c2ccccc21 4.65 µM
Cc1oncc1C(=O)Nc1ccc2ccccc2c1 7.36 µM
CC(C)(C)SCCNC(=O)/C=C/c1ccccc1 11.7 µM
O=C(CC1NCCc2ccccc21)Nc1cccc(Cl)c1 (stereo not drawn) 16.5 µM
O=C(CSc1ncccc1-c1nc2ccccc2[nH]1)N1CCc2ccccc21 5.21 µM
CC(Cc1ccccc1)NC(=O)c1cc2ccccc2o1 (stereo not drawn) 6.56 µM
Cc1c(C(=O)OC2CCCC2C)[nH]c2c1C(=O)CCC2 (stereo not drawn) 6.56 µM
Nc1c(C(=O)N/N=C/c2cccnc2)cnn1-c1ccccc1 16.5 µM
O=c1oc2ccccc2cc1-c1nc(-c2cccs2)no1 1.17 µM
O=C(COc1ccc(F)cc1Br)N1CCc2ccccc21 1.26 µM
Cn1nc(NC(=O)C(F)(F)F)c2ncc(-c3ccc(Cl)cc3)nc21 9.27 µM
Cc1cc(-c2nc3ncccc3o2)ccc1N 3.29 µM
O=c1[nH]c(COc2ccc(Cl)cc2Br)nc2ccccc12 3.29 µM
COc1ccccc1-c1cnn2c(NC3CCCC3)cc(C)nc12 5.85 µM
c1ccc(COc2ccc(CN3CCN(c4ccccn4)CC3)cc2)cc1 6.56 µM
CC(C)(C)C(=O)Nc1ccc(-c2nc3ccc(NC(=O)C(C)(C)C)cc3[nH]2)cc1 0.414 µM
Cn1ncc2c(Nc3ccc4ccccc4c3)ncnc21 4.65 µM
O=C(Nc1ccc(-c2nc3ccccc3s2)c(O)c1)C1=COCCO1 0.261 µM
CC1CCc2c(sc(/N=C/N(C)C)c2C#N)C1 (stereo not drawn) 7.36 µM
Fc1cc(Br)ccc1COc1ccc(-c2nnco2)cc1 7.36 µM
Cc1ccccc1-c1nnc(CN2CCC(C)CC2)o1 14.7 µM
CCOC(=O)c1c(C)oc2c1c(C(c1ccncc1)N1CCOCC1)c(O)c1ccccc12 (stereo not drawn) 16.5 µM
CCOC(=O)CSc1nc2cc(OCC)ccc2cc1C#N 4.65 µM
CCCC(=O)Nc1ccc2oc(-c3ccc(O)c(Br)c3)nc2c1 0.927 µM
C#CCn1c(COc2ccccc2C)nc2ccccc21 5.85 µM
O=C(Nc1cc2c(cc1Cl)OCCO2)c1ccco1 6.56 µM
N/C(=N\NC(=O)Nc1ccc(Cl)cc1)c1ccccn1 3.29 µM
Cc1ccc(-c2nc(C#N)c(NCc3ccco3)o2)cc1 4.14 µM
O=C(COc1ccc(Cl)cc1Cl)NCc1ccco1 16.5 µM
COC(=O)c1sc(-c2cccs2)cc1N 8.26 µM
CC(=O)Cn1cnc2sc(-c3ccccc3)cc2c1=O 4.14 µM
COc1ccc(/C(C)=N/Nc2ccccc2Cl)c(O)c1 8.26 µM
CCc1cc2cc(C(=O)Nc3ccc(F)cc3)sc2s1 1.65 µM
Brc1ccc2oc3c(N4CCOCC4)ncnc3c2c1 4.65 µM
COCCc1nn2c(=O)cc(COC(=O)c3ccccc3C)nc2s1 10.4 µM
CCC(CC)C(=O)Nc1nnc(S(=O)(=O)N2c3ccccc3CC2C)s1 (stereo not drawn) 2.61 µM
Cc1cc(C(=O)Nc2nc3ccc(Cl)cc3s2)nn1C 0.927 µM
COC(=O)C1C(=O)c2c([nH]c(C(=O)OC3CCCC3)c2C)CC1C (stereo not drawn) 1.47 µM
N=c1nc(N)nc2n1NC(c1ccc(F)cc1)=CS2 16.5 µM
Nc1ccc(Oc2cc(N)cc(Oc3ccccc3)c2)cc1 8.26 µM
C(=C\c1ccco1)/c1ccc2ccccc2n1 0.656 µM
N/C(=N\OC(=O)c1cccs1)c1cccc(Br)c1 8.26 µM
O=C(CSc1ccccc1)NCCc1ccccc1 14.7 µM
Clc1ccccc1-c1nnc(COc2ccccc2)o1 5.85 µM
Cn1c(=O)c(/C=C/c2ccccc2)nc2ccccc21 2.07 µM
COc1ccc(-c2cc3ccc(O)cc3oc2=O)cc1OC 18.5 µM
CCOc1ccc(NC(=O)c2csc3c2CCCC3)cc1 2.07 µM
CC1CCCN(c2nc3ccsc3c(=O)s2)C1 (stereo not drawn) 8.26 µM
Cn1c(COc2ccc(F)cc2)nc2ccccc21 2.93 µM
Cc1ccc2oc(-c3cccc(NC(=O)Cn4cnc5c(=O)n(C)c(=O)n(C)c54)c3)nc2c1 6.56 µM
COc1ccc(NC(=O)c2noc3c2CCCC3)cc1Cl 0.369 µM
COc1ccc(-c2nnc(SCC(=O)Nc3cccc(F)c3)s2)cc1 13.1 µM
CCCNC(=O)/C=C/c1ccc(C(C)C)cc1 16.5 µM
O=C(CSc1ccc(F)cc1)Nc1ccc(C2SCCS2)cc1 11.7 µM
COc1cccc2cc(-c3nnc(Nc4c(F)cccc4F)s3)c(=O)oc12 1.04 µM
C(#Cc1ccccc1)Cn1nnc2ccccc21 13.1 µM
COc1cc(Cl)ccc1OCc1cc(C(=O)N(C)CCc2cnn(C)c2)no1 5.85 µM
COc1cccc(C(=O)Nc2cc3c(cc2Cl)OCCCO3)c1 0.826 µM
Cc1c(Br)c(C(=O)N2CCc3ccccc32)nn1C 5.21 µM
Cc1ccc(-c2ccc(/C=N/O)o2)cc1[N+](=O)[O-] 16.5 µM
CC(C)c1ccc(CNc2n[nH]c(-c3ccco3)n2)cc1 2.07 µM
CCCOc1cccc(C(=O)Nc2ccc(Br)cc2F)c1 1.85 µM
Cn1c(CCN2CCCCCC2)nc2cc(NC(=O)Nc3ccccc3)ccc21 7.36 µM
CCCC(=O)N(CCN1CCOCC1)c1nc2cc(C)c(C)cc2s1 2.33 µM
Cn1c(NC(=O)CCc2ccccc2)cc(=O)n(C)c1=O 3.69 µM
O=C(CSc1ccccc1)N1CCc2ccccc21 3.29 µM
CC(=O)N1CCC(=NNC(=O)c2cccs2)CC1 3.69 µM
Cc1ccc(-c2nc3ccccc3s2)cc1NC(=S)NC(=O)c1cccc2ccccc12 4.65 µM
Cc1nnc2n(c1=O)N=C(c1ccc(Cl)cc1)CS2 1.65 µM
